Results: the supplement of paper PMC11732987, “Enantioselective OTUD7B fragment discovery through chemoproteomics screening and high-throughput optimisation” (Communications Chemistry, 2025)

How the values were obtained:
Experiment in all cases: log2 ratio of Biotin-Ahx-Ub-VS probe labelling (fragment/DMSO); higher = less target engagement (more negative = stronger competition), active = hit call of the paper (q ≤ 0.05, log2 ratio ≤ -1)
Details in all cases: compound concentration: 200 uM; treatment time: 3 h
USP34 = USP34 (UniProt Q70CQ2)
Chain of USP34 (Q70CQ2 whole entry, the tested form may be a part): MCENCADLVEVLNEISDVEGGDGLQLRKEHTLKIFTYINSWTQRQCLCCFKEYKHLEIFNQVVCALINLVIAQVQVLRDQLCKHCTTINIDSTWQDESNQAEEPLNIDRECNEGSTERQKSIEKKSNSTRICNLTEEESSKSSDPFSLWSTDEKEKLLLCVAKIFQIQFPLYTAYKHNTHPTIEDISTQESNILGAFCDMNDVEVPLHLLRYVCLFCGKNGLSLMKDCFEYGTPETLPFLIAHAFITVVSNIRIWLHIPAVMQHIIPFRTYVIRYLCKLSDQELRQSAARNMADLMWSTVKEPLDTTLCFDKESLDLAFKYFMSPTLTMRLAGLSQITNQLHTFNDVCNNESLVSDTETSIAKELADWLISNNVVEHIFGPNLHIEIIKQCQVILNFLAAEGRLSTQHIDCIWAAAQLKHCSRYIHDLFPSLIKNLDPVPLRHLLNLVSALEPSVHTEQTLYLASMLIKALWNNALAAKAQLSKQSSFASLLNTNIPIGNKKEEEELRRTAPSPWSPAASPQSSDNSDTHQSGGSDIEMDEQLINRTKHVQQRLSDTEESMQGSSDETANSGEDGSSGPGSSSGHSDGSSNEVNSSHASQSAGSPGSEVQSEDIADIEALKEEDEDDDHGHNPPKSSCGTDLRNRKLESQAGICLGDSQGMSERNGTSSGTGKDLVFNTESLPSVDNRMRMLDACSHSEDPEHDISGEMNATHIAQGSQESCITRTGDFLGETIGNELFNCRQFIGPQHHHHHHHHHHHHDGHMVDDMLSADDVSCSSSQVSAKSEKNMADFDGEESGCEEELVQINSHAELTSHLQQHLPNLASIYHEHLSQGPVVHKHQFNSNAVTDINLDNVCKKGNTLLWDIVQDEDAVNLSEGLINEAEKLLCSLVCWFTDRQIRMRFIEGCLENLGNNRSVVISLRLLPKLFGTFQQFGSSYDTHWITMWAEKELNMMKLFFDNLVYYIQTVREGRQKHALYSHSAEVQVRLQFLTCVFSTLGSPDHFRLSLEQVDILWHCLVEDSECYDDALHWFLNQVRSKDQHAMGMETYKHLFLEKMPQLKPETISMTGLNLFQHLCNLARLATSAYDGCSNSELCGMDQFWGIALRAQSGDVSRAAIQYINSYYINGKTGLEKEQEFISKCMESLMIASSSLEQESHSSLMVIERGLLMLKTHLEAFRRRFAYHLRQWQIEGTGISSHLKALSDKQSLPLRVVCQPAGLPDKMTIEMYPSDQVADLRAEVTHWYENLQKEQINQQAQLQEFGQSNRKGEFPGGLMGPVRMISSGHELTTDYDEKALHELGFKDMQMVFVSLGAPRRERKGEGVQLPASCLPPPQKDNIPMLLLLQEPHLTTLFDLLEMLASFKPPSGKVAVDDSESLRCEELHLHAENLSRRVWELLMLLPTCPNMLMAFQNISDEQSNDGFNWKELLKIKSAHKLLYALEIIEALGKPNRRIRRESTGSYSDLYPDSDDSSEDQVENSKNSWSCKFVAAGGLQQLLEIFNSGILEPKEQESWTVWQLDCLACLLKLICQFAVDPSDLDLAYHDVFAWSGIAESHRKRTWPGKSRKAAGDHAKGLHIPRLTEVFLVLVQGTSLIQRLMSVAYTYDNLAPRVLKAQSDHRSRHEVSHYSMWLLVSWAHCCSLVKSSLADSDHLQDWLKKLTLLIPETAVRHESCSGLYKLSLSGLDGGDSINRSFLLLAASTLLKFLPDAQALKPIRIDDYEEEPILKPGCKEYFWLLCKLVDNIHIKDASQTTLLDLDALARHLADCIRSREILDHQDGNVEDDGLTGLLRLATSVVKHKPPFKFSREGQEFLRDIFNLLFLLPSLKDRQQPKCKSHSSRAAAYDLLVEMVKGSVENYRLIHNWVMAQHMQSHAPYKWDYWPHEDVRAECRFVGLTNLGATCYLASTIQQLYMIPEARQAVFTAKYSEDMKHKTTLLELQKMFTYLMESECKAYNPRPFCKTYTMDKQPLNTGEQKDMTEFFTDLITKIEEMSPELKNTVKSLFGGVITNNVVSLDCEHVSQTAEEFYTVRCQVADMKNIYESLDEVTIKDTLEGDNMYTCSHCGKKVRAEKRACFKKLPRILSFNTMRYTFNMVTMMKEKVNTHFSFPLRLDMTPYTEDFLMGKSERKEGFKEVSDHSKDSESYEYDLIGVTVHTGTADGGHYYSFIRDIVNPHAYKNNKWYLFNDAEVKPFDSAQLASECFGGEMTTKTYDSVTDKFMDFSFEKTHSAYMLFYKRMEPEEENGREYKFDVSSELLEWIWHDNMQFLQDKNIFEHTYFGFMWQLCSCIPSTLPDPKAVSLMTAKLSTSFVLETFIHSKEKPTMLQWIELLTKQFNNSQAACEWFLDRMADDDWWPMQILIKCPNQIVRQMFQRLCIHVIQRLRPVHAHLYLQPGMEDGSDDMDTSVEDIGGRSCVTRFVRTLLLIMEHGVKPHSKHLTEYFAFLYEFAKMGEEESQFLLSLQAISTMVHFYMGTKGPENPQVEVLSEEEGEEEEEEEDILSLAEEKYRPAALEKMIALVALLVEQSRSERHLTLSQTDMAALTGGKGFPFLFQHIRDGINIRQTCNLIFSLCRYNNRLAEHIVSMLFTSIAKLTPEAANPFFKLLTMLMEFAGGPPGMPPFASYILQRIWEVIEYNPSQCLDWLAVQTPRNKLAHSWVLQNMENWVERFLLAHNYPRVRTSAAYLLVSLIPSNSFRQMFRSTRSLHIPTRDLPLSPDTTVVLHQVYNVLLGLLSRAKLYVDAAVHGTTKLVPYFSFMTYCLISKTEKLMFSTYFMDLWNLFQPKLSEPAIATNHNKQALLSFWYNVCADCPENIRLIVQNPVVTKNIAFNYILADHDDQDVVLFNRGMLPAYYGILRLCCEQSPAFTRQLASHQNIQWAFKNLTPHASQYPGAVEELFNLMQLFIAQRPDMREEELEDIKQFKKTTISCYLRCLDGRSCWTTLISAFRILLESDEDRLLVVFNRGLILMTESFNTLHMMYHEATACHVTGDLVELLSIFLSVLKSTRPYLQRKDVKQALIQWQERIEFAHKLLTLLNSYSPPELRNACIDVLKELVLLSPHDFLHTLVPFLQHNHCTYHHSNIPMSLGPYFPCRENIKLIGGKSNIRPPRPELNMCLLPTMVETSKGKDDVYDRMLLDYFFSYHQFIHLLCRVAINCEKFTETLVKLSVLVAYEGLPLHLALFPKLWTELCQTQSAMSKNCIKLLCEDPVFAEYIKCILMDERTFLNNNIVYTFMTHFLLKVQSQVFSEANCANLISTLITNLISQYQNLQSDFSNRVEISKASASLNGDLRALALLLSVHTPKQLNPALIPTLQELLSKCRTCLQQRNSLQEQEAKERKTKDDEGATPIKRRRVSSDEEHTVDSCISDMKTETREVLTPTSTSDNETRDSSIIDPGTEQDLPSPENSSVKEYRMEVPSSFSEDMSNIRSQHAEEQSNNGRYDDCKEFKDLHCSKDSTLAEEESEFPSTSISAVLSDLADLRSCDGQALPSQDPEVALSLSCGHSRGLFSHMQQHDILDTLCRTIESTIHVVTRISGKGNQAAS
Method in brief: (§1)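 Each value is an average log2 ratio of fragment to vehicle, tested by unpaired t-test. The underlying Spectronaut label-free quantities were global-median-normalised, and only proteins with ≥2 unique peptides were included. Triplicate HEK293T lysate samples (495 µg) were exposed to fragment at 200 µM or vehicle for 3 h, then to Biotin-Ahx-Ub-VS at 0.5 µM final for 1 h, before NeutrAvidin enrichment of labelled DUBs, LysC and trypsin digestion, and diaPASEF LC-MS/MS.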

USP36 = biological target: T1, USP36 (UniProt Q9P275)
T1 sequence (whole entry): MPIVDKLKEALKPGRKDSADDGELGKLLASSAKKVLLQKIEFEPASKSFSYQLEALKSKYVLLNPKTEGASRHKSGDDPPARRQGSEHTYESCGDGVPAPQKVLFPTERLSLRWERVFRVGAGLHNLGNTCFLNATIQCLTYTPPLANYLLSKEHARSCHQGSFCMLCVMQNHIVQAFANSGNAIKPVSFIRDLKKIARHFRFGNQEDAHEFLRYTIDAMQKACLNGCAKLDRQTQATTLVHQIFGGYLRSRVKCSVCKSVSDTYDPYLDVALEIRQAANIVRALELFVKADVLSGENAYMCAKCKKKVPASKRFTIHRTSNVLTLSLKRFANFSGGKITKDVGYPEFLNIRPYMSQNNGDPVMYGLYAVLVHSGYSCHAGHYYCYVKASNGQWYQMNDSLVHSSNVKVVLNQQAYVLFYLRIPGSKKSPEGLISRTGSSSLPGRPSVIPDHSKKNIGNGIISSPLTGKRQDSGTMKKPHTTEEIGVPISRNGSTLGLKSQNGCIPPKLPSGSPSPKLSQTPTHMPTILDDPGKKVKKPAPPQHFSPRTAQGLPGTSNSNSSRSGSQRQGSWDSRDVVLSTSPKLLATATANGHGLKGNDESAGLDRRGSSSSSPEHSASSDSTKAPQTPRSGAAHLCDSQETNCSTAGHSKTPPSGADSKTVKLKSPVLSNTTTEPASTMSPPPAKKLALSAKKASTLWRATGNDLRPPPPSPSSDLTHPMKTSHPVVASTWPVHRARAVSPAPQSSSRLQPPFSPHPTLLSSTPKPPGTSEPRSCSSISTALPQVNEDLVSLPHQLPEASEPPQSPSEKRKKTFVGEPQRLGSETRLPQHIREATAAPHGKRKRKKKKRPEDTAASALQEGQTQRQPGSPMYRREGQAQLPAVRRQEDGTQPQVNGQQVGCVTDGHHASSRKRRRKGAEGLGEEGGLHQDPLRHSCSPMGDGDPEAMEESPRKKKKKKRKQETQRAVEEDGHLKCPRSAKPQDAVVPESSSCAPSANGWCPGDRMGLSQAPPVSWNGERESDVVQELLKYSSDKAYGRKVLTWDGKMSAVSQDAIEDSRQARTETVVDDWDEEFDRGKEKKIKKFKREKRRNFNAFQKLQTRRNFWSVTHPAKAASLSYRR
Method in brief: as §1

USP38 = biological target: T2, USP38 (UniProt Q8NB14)
T2 sequence (whole entry): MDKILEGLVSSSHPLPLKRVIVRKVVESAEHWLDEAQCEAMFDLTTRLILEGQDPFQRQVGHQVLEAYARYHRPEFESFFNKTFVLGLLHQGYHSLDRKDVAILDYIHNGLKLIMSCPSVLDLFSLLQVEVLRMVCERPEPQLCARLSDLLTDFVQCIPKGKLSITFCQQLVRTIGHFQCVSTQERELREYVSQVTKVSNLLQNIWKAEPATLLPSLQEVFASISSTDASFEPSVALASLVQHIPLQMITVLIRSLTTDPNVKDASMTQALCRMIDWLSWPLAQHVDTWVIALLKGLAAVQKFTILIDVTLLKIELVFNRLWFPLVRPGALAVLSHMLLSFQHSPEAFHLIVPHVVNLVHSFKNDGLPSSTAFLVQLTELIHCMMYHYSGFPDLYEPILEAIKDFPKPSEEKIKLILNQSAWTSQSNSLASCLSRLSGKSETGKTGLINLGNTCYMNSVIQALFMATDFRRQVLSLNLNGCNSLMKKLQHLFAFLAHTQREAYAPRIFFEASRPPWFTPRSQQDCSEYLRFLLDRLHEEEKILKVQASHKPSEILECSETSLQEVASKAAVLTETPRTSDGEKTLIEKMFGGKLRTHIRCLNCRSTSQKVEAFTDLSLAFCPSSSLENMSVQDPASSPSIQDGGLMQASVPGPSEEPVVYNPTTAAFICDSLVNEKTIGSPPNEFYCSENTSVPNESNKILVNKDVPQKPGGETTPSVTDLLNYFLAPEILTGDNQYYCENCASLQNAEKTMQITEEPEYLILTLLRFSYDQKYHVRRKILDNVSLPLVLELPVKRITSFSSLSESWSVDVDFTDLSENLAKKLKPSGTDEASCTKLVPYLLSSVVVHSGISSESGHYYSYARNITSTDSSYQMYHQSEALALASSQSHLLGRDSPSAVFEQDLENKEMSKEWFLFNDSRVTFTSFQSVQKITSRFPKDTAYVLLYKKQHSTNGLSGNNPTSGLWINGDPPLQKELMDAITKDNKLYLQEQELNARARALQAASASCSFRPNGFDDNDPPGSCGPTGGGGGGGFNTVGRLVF
Method in brief: as §1

USP39 = biological target: T3, USP39 (UniProt Q53GS9)
T3 sequence (whole entry): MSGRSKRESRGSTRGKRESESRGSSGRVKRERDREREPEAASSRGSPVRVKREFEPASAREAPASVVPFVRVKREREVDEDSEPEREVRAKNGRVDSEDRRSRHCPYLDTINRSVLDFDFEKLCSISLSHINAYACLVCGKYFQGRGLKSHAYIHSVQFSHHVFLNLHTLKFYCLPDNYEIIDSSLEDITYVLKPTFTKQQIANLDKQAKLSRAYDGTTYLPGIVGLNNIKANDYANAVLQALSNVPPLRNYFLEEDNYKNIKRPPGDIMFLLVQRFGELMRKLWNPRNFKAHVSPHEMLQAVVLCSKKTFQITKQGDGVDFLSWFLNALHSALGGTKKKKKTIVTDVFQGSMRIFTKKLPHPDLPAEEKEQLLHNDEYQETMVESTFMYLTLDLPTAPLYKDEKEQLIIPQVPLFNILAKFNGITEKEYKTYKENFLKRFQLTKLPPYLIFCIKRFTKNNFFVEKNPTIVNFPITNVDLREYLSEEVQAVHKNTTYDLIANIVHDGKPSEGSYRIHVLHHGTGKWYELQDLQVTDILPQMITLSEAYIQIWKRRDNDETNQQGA
Method in brief: as §1

USP4 = biological target: T4, USP4 (UniProt Q13107)
T4 sequence (whole entry): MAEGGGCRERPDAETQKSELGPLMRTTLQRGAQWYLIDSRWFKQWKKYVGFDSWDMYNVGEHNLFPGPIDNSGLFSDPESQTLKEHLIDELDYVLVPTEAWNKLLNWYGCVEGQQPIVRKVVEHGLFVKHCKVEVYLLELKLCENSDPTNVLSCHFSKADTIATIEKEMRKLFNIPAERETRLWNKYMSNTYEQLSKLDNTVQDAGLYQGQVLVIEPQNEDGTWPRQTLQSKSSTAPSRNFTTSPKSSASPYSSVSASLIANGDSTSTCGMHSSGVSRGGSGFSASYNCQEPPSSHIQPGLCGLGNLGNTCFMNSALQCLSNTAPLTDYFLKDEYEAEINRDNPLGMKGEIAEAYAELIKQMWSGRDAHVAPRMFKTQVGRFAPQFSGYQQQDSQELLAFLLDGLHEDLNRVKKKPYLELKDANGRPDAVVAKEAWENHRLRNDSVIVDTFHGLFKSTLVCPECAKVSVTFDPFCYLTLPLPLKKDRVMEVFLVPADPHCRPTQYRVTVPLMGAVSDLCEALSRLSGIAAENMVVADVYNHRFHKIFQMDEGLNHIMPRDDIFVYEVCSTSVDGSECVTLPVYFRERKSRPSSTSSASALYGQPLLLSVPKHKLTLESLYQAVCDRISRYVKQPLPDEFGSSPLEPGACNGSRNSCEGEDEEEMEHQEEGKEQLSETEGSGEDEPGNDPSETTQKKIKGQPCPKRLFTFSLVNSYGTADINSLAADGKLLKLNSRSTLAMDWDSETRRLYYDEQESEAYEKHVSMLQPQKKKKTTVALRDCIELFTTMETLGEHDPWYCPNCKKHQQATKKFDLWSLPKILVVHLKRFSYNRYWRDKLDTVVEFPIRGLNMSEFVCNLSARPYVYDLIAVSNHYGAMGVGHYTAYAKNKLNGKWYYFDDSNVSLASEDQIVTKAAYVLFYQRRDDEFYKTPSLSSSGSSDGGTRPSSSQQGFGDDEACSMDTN
Method in brief: as §1

Measured: log2 ratio of Biotin-Ahx-Ub-VS probe labelling

Cc1ccc(C(=O)NCCNC(=O)CCl)cc1
inactive: USP34 -0.0636 | USP36 0.0541 | USP38 -0.00607 | USP39 -0.0936 | USP4 -0.258
